Shown are actives, neighbours in structure and some others; about 3.3% of the full set was active somewhere.
AmpC no deterg: inhibitors of E. coli AmpC beta-lactamase without detergent. AmpC nitrocefin hydrolysis, absorbance 480 nm, 0.0001% Triton. Potency, µM (series often up to 57.1 µM), without a hit: at the top dose activity change, negative = inhibition, hits mostly inhibitors. 330,000 tested, 0.52% active. AID 485341;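 further: plate controls were no compound for no effect and no enzyme for full effect; nearly all actives have a fitted effect of over 20% in size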
Target sequence (P00811 whole entry, looked up): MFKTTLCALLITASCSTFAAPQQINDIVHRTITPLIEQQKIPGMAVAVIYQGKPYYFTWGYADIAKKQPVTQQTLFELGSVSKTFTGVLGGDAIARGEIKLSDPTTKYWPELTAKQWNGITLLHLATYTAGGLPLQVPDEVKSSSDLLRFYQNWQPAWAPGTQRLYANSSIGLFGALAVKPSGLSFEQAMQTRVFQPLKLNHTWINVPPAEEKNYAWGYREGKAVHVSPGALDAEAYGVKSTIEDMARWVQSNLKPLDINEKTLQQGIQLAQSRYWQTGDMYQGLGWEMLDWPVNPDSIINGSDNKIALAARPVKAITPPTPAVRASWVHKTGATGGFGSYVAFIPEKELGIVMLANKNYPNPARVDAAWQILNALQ
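AmpC (5.3 nM in the dispensed reagent) in 20 mM phosphate pH 7.0 with 0.01% (detergent screen) or 0.0001% Triton X-100 was preincubated with compounds for 15 min at room temperature. Nitrocefin was then added from an 800 uM solution, and hydrolysis was followed at 480 nm.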
RE007 growth inh: less growth of the S. pombe RE007 Vpr strain; S. pombe RE007 Vpr strain, BacTiter-Glo ATP luminescence, 24 h; Potency, µM (top dose mostly 92.2 µM), for inactives: at the highest dose activity change, negative = less growth, most hits filed as inhibitors; 360,000 tested, 0.21% active; active means well fitted falling curve with a large enough effect; inconclusive means small, poorly fitted or top-dose-only effect; inactive means no such curve, though single readings can be large or run the other way; further: on the % scale 0 is the no-effect control and ±100 the full control effect; nearly all actives have a fitted effect of over 50% in size
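Fission yeast RE007 carrying one integrated HIV-1 vpr copy, seeded at OD 0.01 in PMG+AL medium with 23 nL pinned compound. Grown 24 h at 30 degrees; viability read by BacTiter-Glo luminescence after 5 min.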
TbPYK inhibitor: blocks Trypanosoma brucei pyruvate kinase | 410,000 tested, 0.12% active | TbPYK enzyme, Kinase-Glo Plus ATP luminescence, 45 min | Q57TT1 | Potency, µM (highest dose often 76.8 µM), inactives show at the highest dose activity, negative = inhibition, hits mostly inhibitors; further: on the % scale 0 is the no-effect control and ±100 the full control effect; nearly all actives have a fitted effect of over 50% in size
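Luminescence from Kinase-Glo Plus, added after a 45-minute room-temperature reaction, served as the end-point read-out. The enzyme and substrate were preincubated with compound before ADP (130 uM final) initiated turnover. Concentration-effect curves came from normalized qHTS data.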
AmpC inh detg: inhibitors of E. coli AmpC beta-lactamase with detergent. P00811. AmpC hydrolysis of nitrocefin, absorbance 480 nm, 0.01% Triton. Potency, µM (titrated, usually from 114 µM), without a hit: at the highest dose activity change, negative = inhibition, actives largely listed as inhibitors. 370,000 tested, 0.041% active;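 further: 0% = no-compound wells and -100% = no-enzyme wells; nearly all actives have a fitted effect of over 25% in size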
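AmpC (5.3 nM in the dispensed reagent) in 20 mM phosphate pH 7.0 with 0.01% (detergent screen) or 0.0001% Triton X-100 was preincubated with compounds for 15 min at room temperature. Nitrocefin was then added from an 800 uM solution, and hydrolysis was followed at 480 nm.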
SARS PLpro yeast: blocks SARS-CoV papain-like protease in a yeast assay. 330,000 tested, 0.19% active. Potency, µM (top dose mostly 32.9 µM), inactives show top-dose activity, positive = growth rescue, hits mostly activators. S. cerevisiae expressing SARS-CoV PLpro, growth rescue. AID 485353; calls by dose curve; further: 0% is about no effect; nearly all actives have a fitted effect of over 55% in size
Sm TGR block: inhibitors of Schistosoma mansoni thioredoxin glutathione reductase; purified TGR, DTNB reduction, TNB absorbance 405 nm; Potency, µM (titrated, usually from 114 µM), without a hit: top-dose activity change, negative = inhibition, hits mostly inhibitors; 360,000 tested, 3% active; AID 485364; further: on the % scale 0 is the no-effect control and ±100 the full control effect; nearly all actives have a fitted effect of over 60% in size
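Kinetic colorimetric format: TGR-catalysed, NADPH-driven DTNB reduction monitored via TNB absorbance. Enzyme dispensed at 20 nM; compound exposure 15 min at room temperature before reaction start.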
Starred values were filed as active, the others as inactive; ? = inconclusive; / = no result shown; [ ] = dose if it differs, or a comment. Unless noted, the call rests on the fitted dose curve; in most records, active means well fitted curve in the direction sought with a large enough effect; inconclusive means small, poorly fitted or top-dose-only effect, or another doubt; inactive means no such curve, though single readings can be large; an effect the other way counts as inactive or inconclusive. Potency means the concentration at half of the fitted maximal effect.

SMILES	AmpC no deterg	RE007 growth inh	TbPYK inhibitor	AmpC inh detg	SARS PLpro yeast	Sm TGR block
COc1ccc(-n2nc3c(c2NC(=O)COc2ccccc2)CS(=O)(=O)C3)cc1	-15.5%	13.4%	-2.3%	-7.9%	2.2%	-6.7%
Cc1cccc(N2CCN(S(=O)(=O)c3cc(C(=O)Nc4ccccc4Cl)ccc3F)CC2)c1C	/	/	3.1%	2.6%	/	-0.5%
N#Cc1nc(COc2ccccc2Cl)oc1NCc1ccc(F)cc1	-41.7%	-9.2%	2.3%	3.5%	7.4%	0.0%
O=C(/C=C/N1CCOCC1)c1coc2ccccc12	-27.3%	3.8%	6.7%	-6.1%	-6.2%	79.4µM*
COc1cccc(Nc2nc3ccc(C(=O)c4ccccc4)cc3n3c(C)nnc23)c1	/	/	-2.2%	12.3%	/	3.8%
CN1CCc2nc(SCc3ccccc3Br)c(C#N)cc2C1	31.9%	-21.0%	-10.4%	6.8%	-0.2%	22.4µM*
CC1=CC(=O)C(C(C)C)=C/C1=N/OC(=O)c1cccc([N+](=O)[O-])c1	-11.2%	-4.4%	-10.2%	2.8%	-18.5%	44.7µM*
CCOC(=O)C1CCCN(C(=O)CCCn2c(=O)c3cccn3c3cccnc32)C1 (stereo not given)	19.1%	8.4%	0.0%	-1.0%	2.5%	3.0%
Cc1ccc(S(=O)(=O)N2CC2(C)CCl)cc1 (stereo not given)	-22.9%	16.0%	5.0%	4.2%	0.0%	50.1µM*
C=Cc1ccc(CSc2nc(-c3ccccc3Cl)nc3c2Cc2c(CO)cnc(C)c2O3)cc1	/	/	-10.0%	-7.9%	/	-4.9%
Cc1ccccc1C(=O)Nc1ccc(C(=O)OCc2cc(=O)n3c4c(sc3n2)CCCC4)cc1	/	/	1.4%	8.7%	/	7.2%
CC(C)(C)C1CCc2c(sc(NC(=O)c3noc4c3CCCC4)c2C#N)C1 (stereo not given)	/	/	?	-10.2%	/	0.7%
COc1ccc2c(Sc3ccccc3)c(C(=O)NCc3ccc(OC(C)C)cc3)[nH]c2c1	/	/	-7.8%	26.1%	/	4.6%
COc1ccc(N2CC(C(=O)Nc3nnc(SCC(=O)NCc4ccco4)s3)CC2=O)cc1 (stereo not given)	-18.0%	-13.7%	-11.0%	-15.1%	2.9%	28.2µM*
CCOc1ccc(-c2n[nH]c(C(=O)NN)c2C)cc1	28.2µM*	24.1%	1.8%	-12.2%	-24.6%	-7.3%
Cc1ccc(C(c2sc3nc(-c4ccco4)nn3c2O)N2CCOCC2)cc1 (stereo not given)	/	/	-7.9%	3.0%	/	8.8%
CCCCOc1ccc(Cn2c(=O)sc3ccccc32)cc1OC	/	/	-1.3%	1.7%	/	1.0%
Cn1c(=O)c2c(ncn2CC(=O)N/N=C/C=C/c2ccco2)n(C)c1=O	-1.3%	4.2%	-2.4%	?	-0.6%	11.2µM*
O=C1NC(=S)N(Cc2ccco2)C(=O)/C1=C\c1cccs1	-59.6%	/	/	44.7µM*	2.1%	3.55µM*
CCc1oc(C(=O)OC)cc1CSC(=N)N	-21.1%	-12.0%	-2.9%	11.3%	-0.6%	20µM*
COC(=O)c1cccc(-n2c(CCC(=O)O)ccc2-c2ccc(OC)cc2)c1	/	/	-18.6%	20.0%	/	12.6µM*

Screening data (PubChem BioAssay)
